We go through 8 molecules from PubChem BioAssay.

In general, viability refers to a read-out of living cells in per cent, often relative to untreated cells. As usually defined, the inhibition is the drop in the measured response relative to a control, in per cent. A word on the remaining activity: it is the signal under treatment as a percentage of the control signal.

Experiment [1] is described as follows: EMT-state selective cytotoxicity in co-culture – imaging, PC-3E GFP, TEM4-18 mCherry, primary screen (AID 1345086;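 active means compounds killing one labelled cell type while sparing the other, by normalised counts and ratio limits, not self-fluorescent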;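 on all read-outs here: cells exposed to compound for 72 h before imaging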;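 on red/green cell ratio (normalised): normalised mesenchymal count divided by normalised epithelial count so high means epithelial killing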). The note with it: PC-3E GFP / TEM4-18 mCherry co-culture, imaging cell counts, at 1 µM; for red/green cell ratio (normalised): actives lie on both sides.
In experiment [2] the test system is Aerobactin synthetase IucA (Klebsiella pneumoniae hvKP1). The experiment in a line: IucA enzyme inhibition, primary screen, biochemical, Spectrum library (AID 1346200).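 Further: 100% = wells without compound and 0% = wells lacking enzyme.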 The note with it: malachite green pyrophosphate, A620, at 8 µM, stronger effect = lower value.
In experiment [3] the target is Mitogen-activated protein kinase 7 (Homo sapiens) (UniProt Q13164). Put plainly: Gal4-ERK5 driven luciferase induction – cell-based, HTS, primary screen (AID 1508626;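 active means luciferase signal above three times the same-plate solvent-only control wells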;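 further: luciferase driven by Gal4-ERK5 fusion binding five Gal4 sites before minimal TATA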). The note with it: HeLa Gal4-ERK5 transactivation, 18 h, at 5 µM, stronger effect = higher value.
Chain of Mitogen-activated protein kinase 7 (Homo sapiens) (Q13164 whole entry, looked up, the tested form may be a part): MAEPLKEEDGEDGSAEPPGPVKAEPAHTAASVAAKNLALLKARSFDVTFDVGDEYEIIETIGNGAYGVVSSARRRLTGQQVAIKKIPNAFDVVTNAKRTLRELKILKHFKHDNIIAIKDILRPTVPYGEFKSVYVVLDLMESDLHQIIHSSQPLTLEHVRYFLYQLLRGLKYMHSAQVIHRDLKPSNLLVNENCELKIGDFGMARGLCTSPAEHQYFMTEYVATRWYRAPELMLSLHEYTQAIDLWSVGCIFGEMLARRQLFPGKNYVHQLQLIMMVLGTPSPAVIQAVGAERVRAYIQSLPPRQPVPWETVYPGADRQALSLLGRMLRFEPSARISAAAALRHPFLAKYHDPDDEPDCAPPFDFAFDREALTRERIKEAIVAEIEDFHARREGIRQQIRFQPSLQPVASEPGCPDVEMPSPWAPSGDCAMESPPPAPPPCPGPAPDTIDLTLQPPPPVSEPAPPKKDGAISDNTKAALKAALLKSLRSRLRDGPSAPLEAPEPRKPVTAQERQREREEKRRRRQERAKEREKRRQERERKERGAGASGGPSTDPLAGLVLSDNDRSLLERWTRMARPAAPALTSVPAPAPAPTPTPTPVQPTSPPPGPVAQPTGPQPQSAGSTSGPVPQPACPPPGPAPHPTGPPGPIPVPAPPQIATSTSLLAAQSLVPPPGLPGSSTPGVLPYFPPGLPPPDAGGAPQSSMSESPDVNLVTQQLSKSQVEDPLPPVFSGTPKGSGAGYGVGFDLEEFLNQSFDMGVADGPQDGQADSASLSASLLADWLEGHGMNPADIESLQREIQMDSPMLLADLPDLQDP
Experiment [4] can be described thus: P. berghei load reduction in hepatocytes – cell-based, HepG2, luciferase luminescence, HepG2 viability, primary screen (AID 624349; in the data active means parasite load remaining mostly below about 12%, no sharp cut-off; inactive means mostly above about 10%;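 further: 100% = mean of DMSO negative control wells on the same plate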). The note with it: P. berghei liver stage in HepG2, luciferase luminescence, concentration not given here; parasite load remaining: stronger effect = lower value; viability: measured here: HepG2 viability without parasites.
A short description of experiment [5]: viability loss with induced miR-34 in A549 – imaging, A549 dox-inducible miR-34, nuclei and caspase counts, primary screen (AID 1347080;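 active means compounds whose cell count with miR-34 switched on is under 0.7 times the count with it off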). Conditions: A549 miR-34 inducible, Hoechst nuclei count, 48 h.
A short description of experiment [6]: MELAS cybrid and Rieske KO viability enhancers – cell-based, MELAS cybrids, Rieske KO mouse fibroblasts, CellTiter-Glo, primary screen (AID 1508586;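 active means mean z-score across replicates of 1.96 or higher in either the MELAS or the Rieske mutant cell line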;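 further: z relative to plate mean and SD of compound and empty wells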). The note with it: low glucose. On the technique in general: In ATP-based viability assays light output follows the ATP content of the culture.
Experiment [7] can be described thus: galactose survival enhancers in mitochondrial complex I cybrids – cell-based, galactose medium, ATP luminescence, primary screen (AID 1645843;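 active means z-score of at least 1.8 in each of two replicates, scored against plate mean and spread of sample wells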;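 further: positive z means more ATP and so rescue of galactose-driven cybrid death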). Conditions: complex I mutant cybrid cells, 72 h, stronger effect = higher value.
Experiment [8] is described as follows: compounds altering circadian rhythm period length – cell-based, LOPAC library, luminescence reporter (AID 2774).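 Further: values are relative to mean of DMSO wells on each plate.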 The note with it: circadian reporter cells, at 7 µM, actives lie on both sides.
For experiment [9], the system named is Hepatitis C virus NS3 helicase. The experiment in a line: blockers of NS3h binding to ssDNA – biochemical, fluorescence polarization, LOPAC1280 library, primary screen (AID 687035; in the data active means inhibition above about 37%). The note with it: Purified HCV NS3 helicase, Cy5-dT15 ssDNA binding fluorescence polarization; stronger effect = higher value; concentration not given here. Background: Polarisation of emitted light reports the rotation of a fluorescent probe.

A short description of experiment [10]: compounds altering Cy5-DNA-NS3h complex signal – biochemical, LOPAC1280, artefact control for HCV NS3 helicase inhibitor project (AID 687037). Conditions: Cy5-DNA-NS3h complex fluorescence interference counterscreen. In general terms: A counterscreen serves to expose hits that act by an unwanted route or on another target.
Experiment [11] has as its system Aerobactin synthetase IucA (Klebsiella pneumoniae, hypervirulent). The experiment in a line: biochemical IucA inhibition screen of LOPAC library by absorbance (AID 1346212).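 Further: 100% = no compound wells and 0% = no enzyme wells.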 Conditions: IucA enzyme assay, absorbance (OD) readout; stronger effect = lower value;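 tested at 8 µM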.
Experiment [12] in a line: blockers of cellular phospholipid synthesis – cell-based, LOPAC library, screen 4, primary screen (AID 1347384). Conditions: animal cells, phospholipid biosynthesis inhibition screen; at 10 µM.
Where [13] appears, read: measured here: epithelial PC-3E GFP cell survival.
[14] abbreviates: measured here: mesenchymal TEM4-18 mCherry cell survival.
The mark [15] stands for this setting: measured here: relative caspase fold change +Dox/-Dox.
The mark [16] stands for this setting: measured here: total cells with miR-34 induction, stronger effect = lower value.
[17] abbreviates: measured here: total cells without miR-34 induction.
Where [18] appears, read: MELAS cybrid survival, CellTiter-Glo 48 h, stronger effect = higher value.
Setting [19] is: Rieske KO mouse fibroblast survival, CellTiter-Glo 72 h.

The structures appear in SMILES notation. Where “and” joins values, the source holds several entries; their conditions need not be identical. Identical values can stand only once. Calls of active or inactive are those of the source. Unless noted, how the calls were made is not given here.

Consider `CC(=O)O[C@H]1C[C@@H](OC(C)=O)C(C)(C)C2C[C@@H](OC(C)=O)[C@]3(C)C(CC[C@@]4(C)[C@H](c5ccoc5)C(=O)[C@H]5O[C@]543)[C@]21C` (stereo not given in full), for which the red/green cell ratio (normalised) in experiment [1] is 1.03 (inactive). In addition, the normalised cell number in [1] (setting [13]) amounted to 1.08; in experiment [1] (setting [14]), 1.12. Further, the activity remaining in experiment [2] was 109% (inactive). Moreover, the luciferase signal in experiment [3] was 132 AU (active).
For the molecule `CN(C)Cc1c[nH]c2ccccc12`, in experiment [4], the parasite load remaining was 169% (inactive) and 78.1% (inactive). The viability in experiment [4] is 115% and 79.2%. Further, the red/green cell ratio (normalised) in [1] is 1.08 (inactive). In addition, the normalised cell number in experiment [1] (setting [13]) was 0.84; in experiment [1] (setting [14]) it was 0.9. For the same molecule, the fold change was 0.891 (inactive) and 0.984 (inactive) in experiment [5] (stronger effect = lower value); 2.07 and 0.28 in experiment [5] (setting [15]). The cell count in experiment [5] (setting [16]) is 8410 and 7970; in experiment [5] (setting [17]), 9440 and 8100. The z-score in experiment [6] (setting [18]) was -0.265 (inactive); in [6] (setting [19]), 0.0463.
Take `C[C@H]1O[C@H](OC2[C@@H](O)[C@@H](O)C(O)[C@H](O)[C@H]2O)[C@@H](N)C[C@@H]1N=C(N)C(=O)O` (stereo not given in full): the parasite load remaining in experiment [4] is 61.4% (inactive). The viability in experiment [4] is 141%. Further, the red/green cell ratio (normalised) in experiment [1] was 1.07 (inactive). In addition, the normalised cell number in [1] (setting [13]) worked out at 1; in [1] (setting [14]), 1.07. Moreover, the fold change in [5] (stronger effect = lower value) is 0.847 (inactive); in [5] (setting [15]) it was 1.18. The cell count in experiment [5] (setting [16]) amounted to 8950; in experiment [5] (setting [17]), 10600. Moreover, the figures for the z-score in [6] (setting [18]), in experiment [6] (setting [19]) and in [7] were -0.576 (inactive), -0.393 and 0.075 (inactive), respectively. For the same molecule, the luciferase signal in [3] was 128 AU (inactive).
Consider `COC1=CC(=O)OC(/C=C/c2ccccc2)C1` (stereo not given), for which the red/green cell ratio (normalised) in experiment [1] is 0.84 (inactive). Further, the figures for the normalised cell number in [1] (setting [13]) and in experiment [1] (setting [14]) were 0.94 and 0.79, respectively. Also, the fold change in [5] (stronger effect = lower value) is 0.833 (inactive); in experiment [5] (setting [15]), 1.16. The figures for the cell count in experiment [5] (setting [16]) and in experiment [5] (setting [17]) were 4840 and 5810, respectively.
In the case of `C=CCN=C=S`, in experiment [1], the red/green cell ratio (normalised) was 0.88 (inactive). For the same molecule, the normalised cell number worked out at 1.07 in experiment [1] (setting [13]) and 0.93 in experiment [1] (setting [14]). In addition, the fold change in experiment [5] (stronger effect = lower value) was 1.01 (inactive); in experiment [5] (setting [15]) it was 0.842. The cell count in experiment [5] (setting [16]) turned out to be 7390; in experiment [5] (setting [17]), 7280.
Take `CC1(C)C2CC(=O)[C@]3(C)C(CC[C@@]4(C)[C@H](c5ccoc5)OC(=O)[C@H]5O[C@]543)[C@@]2(C)C(=O)C[C@H]1O` (stereo not given in full): the red/green cell ratio (normalised) in experiment [1] is 0.94 (inactive). For the same molecule, the results for the normalised cell number in experiment [1] (setting [13]) and in experiment [1] (setting [14]) were 1.08 and 1.01, respectively. Moreover, the activity remaining in experiment [2] is 109% (inactive). The luciferase signal in [3] is 36 AU (inactive).
Regarding `C[N+]1(C)CCOC(O)(c2ccc(-c3ccc(C4(O)C[N+](C)(C)CCO4)cc3)cc2)C1` (stereo not given), the period change in experiment [8] was 0.02 h (inactive). Also, the parasite load remaining in experiment [4] is 172% (inactive) and 77.5% (inactive). Further, the viability in experiment [4] is 105% and 75.6%. The inhibition in [9] was 3% (inactive). In addition, in experiment [10], the fluorescence ratio (interference) is 1 (inactive). The red/green cell ratio (normalised) in [1] was 0.92 (inactive). Further, the normalised cell number is 1.15 in experiment [1] (setting [13]) and 1.05 in experiment [1] (setting [14]). Moreover, in experiment [11], the remaining activity is 108% (inactive). Besides, the fold change was 1.02 (inactive) and 0.872 (inactive) in experiment [5] (stronger effect = lower value); 0.804 and 1.21 in [5] (setting [15]). Besides, the cell count in experiment [5] (setting [16]) is 10300 and 8560; in experiment [5] (setting [17]), 10200 and 9810. Moreover, the molecule was classed as inactive in [12]. In addition, the z-score was -0.344 (inactive) in experiment [6] (setting [18]), -0.223 in experiment [6] (setting [19]) and 0.135 (inactive) in experiment [7].
With `C[N+]1(C)C2CCC1CC(OC(=O)C(CO)c1ccccc1)C2` (stereo not given), the period change in experiment [8] was 0.05 hour (inactive) and -0.075 hour (inactive). Further, the parasite load remaining in experiment [4] is 37.4% (inactive). Besides, the viability in [4] was 106%. Further, in experiment [9], the inhibition was -4% (inactive) and -3% (inactive). The fluorescence ratio (interference) in experiment [10] is 1 (inactive). Moreover, in experiment [1], the red/green cell ratio (normalised) was 1.05 (inactive). Also, the normalised cell number was 0.95 in experiment [1] (setting [13]) and 1 in experiment [1] (setting [14]). Further, in [11], the remaining activity was 112% (inactive). The fold change in experiment [5] (stronger effect = lower value) is 1.08 (inactive) and 0.98 (inactive) and 0.858 (inactive); in [5] (setting [15]), 1.57 and 0.863 and 5.64. Further, the cell count in experiment [5] (setting [16]) was 9760 and 10000 and 10600; in [5] (setting [17]) it was 9050 and 10200 and 12400. For the same molecule, in [12], the result was inactive. In addition, in experiment [7], the z-score was 0.49 (inactive) and 0.65 (inactive).
